The nature of experiment [1]: Quantitative high throughput screen for delayed death inhibitors of the malarial parasite plastid, 48 hour incubation (AID 488752). Further: nearly all actives have a fitted effect of over 65% in size. Further: potency means the concentration at half of the fitted maximal effect. The method, boiled down:
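Erythrocytes infected with P. falciparum carrying an integrated firefly luciferase reporter (2% hematocrit, 0.1% parasitemia final) were exposed to compounds in RPMI 1640/0.5% Albumax for 48 h at 37 C, 5% CO2. Growth inhibition was scored as reduced luminescence.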

In experiment [2] the target is Thioredoxin reductase 1, cytoplasmic (Rattus norvegicus) (UniProt O89049). Nature of the experiment: qHTS Assay for Substrates of Mammalian Selenoprotein Thioredoxin Reductase 1 (TrxR1) (AID 488772).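 Further: NADPH fluorescence in the first read after selenite addition and not the 8 min delta; series mostly up to about 57 µM; 0% is about no effect; a drop in NADPH fluorescence below the no-compound background marks a TrxR1 substrate.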 The method, boiled down:
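Quantitative HTS in Tris-HCl buffer at pH 7.5 with EDTA and Tween-20, using rat TrxR1, 400 uM NADPH and 400 uM selenite (final). A fall in initial NADPH fluorescence relative to background marked substrate behaviour.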
A general note: qHTS replaces the single test concentration by a dilution series.

The target is the same in experiment [3]. Nature of the experiment: qHTS Assay for Inhibitors of Mammalian Selenoprotein Thioredoxin Reductase 1 (TrxR1) (AID 488773).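 Further: drop in NADPH fluorescence over an 8 min run after selenite addition; series mostly up to about 57 µM; on the % scale 0 is the no-effect control and ±100 the full control effect; nearly all actives have a fitted effect of over 40% in size.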 The essentials: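 Steps: enzyme (90 nM) plus NADPH (400 uM final), 5 min at ~22 deg C; compound added, 15 min; selenite (400 uM final) added; fluorescence followed for 8 min. Concentration-response curves derived from the normalized delta values.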

The target in experiment [4] is Flap endonuclease 1 (Homo sapiens) (UniProt P39748). Nature of the experiment: qHTS Validation Assay for the Inhibitors of Human Flap endonuclease 1 (FEN1) (AID 488816). Further: on the % scale 0 is the no-effect control and ±100 the full control effect. The essentials: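 FEN1, dispensed as a 10 nM reagent, was preincubated with pin-transferred compounds for 15 min at room temperature before substrate was added (50 nM final). Plates were read at 0 and 15 min, and a four-parameter Hill equation was fitted to the concentration-response data.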

In experiment [5] the target is M-phase phosphoprotein 8 (Homo sapiens) (UniProt Q99549). Nature of the experiment: qHTS Validation Assay for Inhibitors for MPP8 Chromodomain Interactions with Methylated Histone Tails (AID 488949). Further: nearly all actives have a fitted effect of over 55% in size. Further: potency means the concentration at half of the fitted maximal effect. The essentials:
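MPP8 (50 nM) was pre-bound to 50 nM biotinylated H3(1-18)K9me3 peptide in PBS pH 7.4 with 0.01% Tween-20. Compounds were then added for 30 min at room temperature, and complex disruption was read by AlphaScreen with streptavidin donor and nickel-chelate acceptor beads.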

For experiment [6], the target named is Chromobox protein homolog 1 (Homo sapiens) (UniProt P83916). Nature of the experiment: qHTS Validation Assay for Inhibitors of HP1-beta Chromodomain Interactions with Methylated Histone Tails (AID 488953). Further: nearly all actives have a fitted effect of over 50% in size. Further: potency means the concentration at half of the fitted maximal effect. The essentials:
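HP1-beta (50 nM) was preincubated 30 min at room temperature with biotinylated H3(1-18)K9me3 peptide (50 nM) in PBS pH 7.4, 0.01% Tween-20, then with compounds 30 min. AlphaScreen signal was read after streptavidin donor/nickel chelate acceptor beads (10 ug/mL final).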

For experiment [7], the target named is Methanococcus maripaludis chaperonin (MmCpn) (UniProt Q6LX38). Nature of the experiment: High-Throughput Screening for Modulators of Cytosolic Chaperonin Activity: MmCpn Primary Screen (AID 488978).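 Further: 50 nM MmCpn enzyme hydrolysing 30 µM ATP at 37 °C; 0% is about no effect.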 The essentials: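 MmCpn at 50 nM final was preincubated 5 min at RT with compound. ATP was then added at 30 uM final for 10 min at 37 C. ADP formed was detected by Transcreener HTRF (665/590 nm).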

The target in experiment [8] is Transient receptor potential cation channel subfamily V member 1 (Homo sapiens) (UniProt Q8NER1). Nature of the experiment: HTS Assay for Compounds that Act as Enhancers of the Vanilloid Receptor 1 (AID 488979). Further: 0% is about no effect. The essentials: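 TRPV1-expressing cells loaded with Fluo-8 calcium dye; compounds added and calcium influx read kinetically for 3 min (agonist phase), then capsaicin at EC20 added and read 2 min more for enhancement. Fluorescence ex 480/em 520 nm.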

Experiment [9] addresses Thyrotropin receptor (Homo sapiens) (UniProt P16473). Nature of the experiment: qHTS Assay for Antagonists of the Thyroid Stimulating Hormone Receptor (AID 488980). Further: series mostly up to about 58 µM; 0% is about no effect. The method, boiled down: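 TSHR-transfected HEK293 cells (2000/well) in HEPES-buffered HBSS with 70 uM RO 20-1724 were stimulated with 4 nM TSH (EC80, final) in the presence of compound. cAMP was measured by HTRF competition after lysis and 30 min at RT.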

In experiment [10] the target is D(1A) dopamine receptor (Homo sapiens) (UniProt P21728). Nature of the experiment: HTS Assay for Allosteric Agonists of the Human D1 Dopamine Receptor: Primary Screen for Potentiators (AID 488982). Further: 0% is about no effect. The method, boiled down: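 Tetracycline-induced HEK293 T-REx cells force-coupled to calcium signalling were incubated overnight at 30 C and dye-loaded at room temperature. Calcium flux over 180 s after compound addition flagged agonists; a further 180 s read after EC20 dopamine flagged potentiators.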

The target is the same in experiment [11]. Nature of the experiment: HTS Assay for Allosteric Agonists of the Human D1 Dopamine Receptor: Primary Screen for Antagonists (AID 488983).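 Further: calcium flux response to an EC80 dopamine challenge measured with no-wash dye; nearly all actives have a fitted effect of over 65% in size.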 Further: potency means the concentration at half of the fitted maximal effect. The essentials: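 Tetracycline-induced HEK293 T-REx cells expressing force-coupled D1 were plated overnight at 30 C, dye-loaded for calcium, and read kinetically. Compounds were pinned in, then an EC80 dopamine challenge followed after 180 s to reveal antagonism.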

The target of experiment [12] is ATPase family AAA domain-containing protein 5 (Homo sapiens) (UniProt Q96QE3). Nature of the experiment: Validation screen for small molecules that inhibit ELG1-dependent DNA repair in human embryonic kidney (HEK293T) cells expressing luciferase-tagged ELG1 (AID 493107). Further: nearly all actives have a fitted effect of over 70% in size. Further: potency means the concentration at half of the fitted maximal effect. The method, boiled down:
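HEK293T cells expressing luciferase-tagged ELG1 were co-treated with 5-fluorouridine and compound or DMSO for 16 hr at 37 °C, 5% CO2. Luciferase activity was then read with ONE-Glo after 30 min at room temperature; suppressed signal indicates blocked ELG1 function.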

For experiment [13], the target named is Thyrotropin-releasing hormone receptor (Homo sapiens) (UniProt P34981). Nature of the experiment: qHTS for Small Molecule Agonists and Allosteric Enhancers of Human TRH Receptor: Validation Screen for Agonists (AID 493127;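 active means calcium activation more than 3 SD above the typical response in the agonist read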;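 further: intracellular calcium rise by fluo-8 fluorescence before TRH EC20 addition; 0% is about no effect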). Conditions: TRH receptor agonist cell assay; at 2 µM; stronger effect = higher value. The essentials:
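TRHR-expressing cells were plated overnight in serum-containing medium, then loaded with fluo-8 calcium dye at room temperature for 30 min–1.5 h. After a 10 s baseline, compound was pin-transferred and calcium fluorescence (ex 480/em 530) read kinetically for agonist response.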

The nature of experiment [14]: qHTS for Inhibitors of Cell Surface uPA Generation: Validation Assay (AID 493164).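 Further: RAW 264.7 macrophage cells exposed to compound for 18 h; 0% is about no effect.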 The method, boiled down:
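RAW 264.7, 4000 cells/well, o/n plating; cpd 7-pt 1:5 dilution 2.45 nM–38.3 uM final; 18 h, 37 C/5% CO2; ATP-Lite, 5 s luminescence exposure.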

The target in experiment [15] is Galactokinase (Homo sapiens) (UniProt P51570). Nature of the experiment: qHTS Validation Assay for Inhibitors of Human Galactokinase (GALK) (AID 493189). Further: 0% is about no effect. The method, boiled down:
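GALK (5 nM) with 35 uM ATP and 100 uM galactose in HEPES pH 8.0 with MgCl2, NaCl, DTT and BSA. Reaction ran 1 h at room temperature. Residual ATP read by Kinase-Glo Plus luminescence.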

Experiment [16] can be described thus: Validation screen for small molecules that induce DNA re-replication in SW480 colon adenocarcinoma cells (AID 504364). Further: 0% is about no effect. The essentials:
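SW480 cells seeded at 250 per well were exposed to compound or DMSO for 48 hr at 37 C, 5% CO2, then stained with Hoechst for 40 min. DNA content per nucleus was imaged (405 nm ex, 500-530 nm em).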

Experiment [17] concerns the target Peptidyl-prolyl cis-trans isomerase NIMA-interacting 1 (Homo sapiens) (UniProt Q13526). Nature of the experiment: qHTS Validation Assay to Find Inhibitors of Pin1 (AID 504536; active means well fitted inhibition curve with a large enough effect in the polarisation, with a control signal flat, not every such curve was filed as active; the % refers to the polarisation;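 further: 0% = full Pin1 enzyme wells and -100% = no-enzyme wells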). The essentials:
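Fluorescence polarization competition: compounds (titration) displace HiFluor-488-labeled Pin1-1b peptide from Pin1 (0.3 uM final) in pH 7.5 HEPES buffer with DTT, 10 min at room temperature; %Activity normalized to no-enzyme wells, curves fitted.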

For experiment [18], the target named is ATP-dependent 6-phosphofructokinase (Trypanosoma brucei brucei) (UniProt O15648). Nature of the experiment: qHTS Assay to Find Inhibitors of T. brucei phosphofructokinase: hit validation (AID 492961).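 Further: luminescence reports ADP formed as PFK phosphorylates fructose-6-phosphate with ATP; series mostly up to about 51 µM; on the % scale 0 is the no-effect control and ±100 the full control effect.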 The essentials:
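Reaction: 0.1 M triethanolamine pH 8.0, 5 mM MgCl2, F6P 0.5 mM, ATP 0.1 mM, PFK 1.25 nM, 45 min RT. Read-out: ADP-Glo luminescence. Analysis: concentration-response fits, classed by r2 and efficacy.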

Experiment [19] in a line: Validation screen for small molecules that induce genotoxicity in human embryonic kidney (HEK293T) cells expressing luciferase-tagged ELG1 (AID 493106). Further: 0% is about no effect. The essentials: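 HEK293T cells expressing luciferase-tagged ELG1 were exposed to compound or DMSO vehicle for 16 hr at 37 °C, 5% CO2. Genotoxic stress raises ELG1 levels, so increased luciferase signal after ONE-Glo addition and 30 min at room temperature marks hits.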

Experiment [20] can be described thus: Nrf2 qHTS screen for inhibitors: Validation (AID 493153; active means well fitted inhibition curve with a large enough effect in the main read-out, with a control signal flat, not every such curve was filed as active). The conditions noted are these: viability change: measured here: cytotoxicity max response. The essentials: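 A549 cells carrying an ARE-driven firefly luciferase reporter, in 5% FBS OPTI-MEM, were treated with compounds in concentration-response for 18-24 h at 37°C. Viability was read by CellTiter-Fluor fluorescence, then Nrf2 activity by luciferase luminescence.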

Results filed as inconclusive are left out. Where a structure was tested more than once in an assay, its records may differ in their call. Activity calls are given as the source filed them. Unless noted, the call rests on the fitted dose curve; in most records, active means well fitted curve in the direction sought with a large enough effect; inconclusive means small, poorly fitted or top-dose-only effect, or another doubt; inactive means no such curve, though single readings can be large; an effect the other way counts as inactive or inconclusive.

Sequence of Transient receptor potential cation channel subfamily V member 1 (Homo sapiens) (Q8NER1 whole entry, looked up): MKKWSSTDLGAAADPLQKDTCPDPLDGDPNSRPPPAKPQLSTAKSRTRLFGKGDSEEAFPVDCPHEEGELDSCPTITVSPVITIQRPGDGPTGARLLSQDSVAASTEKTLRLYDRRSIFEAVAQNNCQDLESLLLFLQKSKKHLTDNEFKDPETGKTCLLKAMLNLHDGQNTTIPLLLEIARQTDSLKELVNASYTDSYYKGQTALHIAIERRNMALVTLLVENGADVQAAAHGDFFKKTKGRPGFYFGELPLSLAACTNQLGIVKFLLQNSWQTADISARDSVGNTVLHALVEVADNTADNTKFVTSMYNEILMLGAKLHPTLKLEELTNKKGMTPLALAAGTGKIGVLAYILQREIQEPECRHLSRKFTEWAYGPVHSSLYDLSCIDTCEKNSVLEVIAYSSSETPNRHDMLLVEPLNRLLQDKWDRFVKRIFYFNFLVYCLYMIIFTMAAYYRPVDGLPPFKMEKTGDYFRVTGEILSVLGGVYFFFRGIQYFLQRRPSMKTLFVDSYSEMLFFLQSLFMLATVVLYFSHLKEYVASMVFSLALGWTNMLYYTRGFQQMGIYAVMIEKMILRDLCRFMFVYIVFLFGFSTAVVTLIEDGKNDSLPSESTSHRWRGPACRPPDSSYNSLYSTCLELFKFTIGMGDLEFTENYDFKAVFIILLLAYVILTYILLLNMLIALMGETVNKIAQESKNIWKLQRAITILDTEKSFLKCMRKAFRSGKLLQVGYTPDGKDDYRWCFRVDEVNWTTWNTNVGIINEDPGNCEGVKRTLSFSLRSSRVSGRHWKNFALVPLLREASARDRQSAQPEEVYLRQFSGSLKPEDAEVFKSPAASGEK
Sequence of Methanococcus maripaludis chaperonin (MmCpn) (Q6LX38 1-543): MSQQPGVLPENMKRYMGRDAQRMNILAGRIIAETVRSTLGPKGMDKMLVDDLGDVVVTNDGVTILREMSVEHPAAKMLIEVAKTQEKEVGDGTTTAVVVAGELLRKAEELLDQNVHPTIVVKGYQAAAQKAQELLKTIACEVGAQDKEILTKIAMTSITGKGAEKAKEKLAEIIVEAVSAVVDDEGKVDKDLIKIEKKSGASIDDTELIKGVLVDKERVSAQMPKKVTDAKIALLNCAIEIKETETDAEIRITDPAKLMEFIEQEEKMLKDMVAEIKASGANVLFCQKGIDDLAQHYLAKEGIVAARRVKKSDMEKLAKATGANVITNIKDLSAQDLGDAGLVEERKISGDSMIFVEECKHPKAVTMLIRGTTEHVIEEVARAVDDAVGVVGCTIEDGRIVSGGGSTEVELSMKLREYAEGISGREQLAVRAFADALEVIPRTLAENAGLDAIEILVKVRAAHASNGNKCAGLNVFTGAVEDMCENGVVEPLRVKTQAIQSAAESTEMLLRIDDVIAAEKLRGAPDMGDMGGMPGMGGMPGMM
Sequence of Flap endonuclease 1 (Homo sapiens) (P39748 whole entry, looked up): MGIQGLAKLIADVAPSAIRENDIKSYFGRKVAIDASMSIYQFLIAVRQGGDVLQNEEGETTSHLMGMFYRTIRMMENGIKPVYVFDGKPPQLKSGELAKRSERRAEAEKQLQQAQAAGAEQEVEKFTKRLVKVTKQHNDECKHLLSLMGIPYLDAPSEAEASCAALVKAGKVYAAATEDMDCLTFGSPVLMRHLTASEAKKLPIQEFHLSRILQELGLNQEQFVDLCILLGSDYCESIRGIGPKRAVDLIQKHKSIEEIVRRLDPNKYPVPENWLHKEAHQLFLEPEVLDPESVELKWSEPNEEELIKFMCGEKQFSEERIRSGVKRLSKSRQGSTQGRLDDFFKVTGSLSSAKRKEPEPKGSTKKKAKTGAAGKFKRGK
Sequence of Thioredoxin reductase 1, cytoplasmic (Rattus norvegicus) (O89049 whole entry, looked up): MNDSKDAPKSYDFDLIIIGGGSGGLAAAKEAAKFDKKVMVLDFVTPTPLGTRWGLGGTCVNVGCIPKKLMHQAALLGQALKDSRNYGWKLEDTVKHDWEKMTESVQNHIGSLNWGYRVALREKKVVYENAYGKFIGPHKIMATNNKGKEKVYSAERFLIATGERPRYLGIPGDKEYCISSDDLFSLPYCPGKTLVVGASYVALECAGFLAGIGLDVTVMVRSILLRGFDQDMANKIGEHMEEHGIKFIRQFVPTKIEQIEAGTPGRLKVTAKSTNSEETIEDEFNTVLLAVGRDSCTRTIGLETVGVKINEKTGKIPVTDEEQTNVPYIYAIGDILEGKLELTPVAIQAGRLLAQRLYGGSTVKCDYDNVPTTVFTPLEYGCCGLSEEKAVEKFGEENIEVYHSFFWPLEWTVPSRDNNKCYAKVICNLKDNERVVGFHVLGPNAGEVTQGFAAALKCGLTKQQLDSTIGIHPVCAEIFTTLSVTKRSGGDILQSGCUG
Sequence of Thyrotropin receptor (Homo sapiens) (P16473 whole entry, looked up): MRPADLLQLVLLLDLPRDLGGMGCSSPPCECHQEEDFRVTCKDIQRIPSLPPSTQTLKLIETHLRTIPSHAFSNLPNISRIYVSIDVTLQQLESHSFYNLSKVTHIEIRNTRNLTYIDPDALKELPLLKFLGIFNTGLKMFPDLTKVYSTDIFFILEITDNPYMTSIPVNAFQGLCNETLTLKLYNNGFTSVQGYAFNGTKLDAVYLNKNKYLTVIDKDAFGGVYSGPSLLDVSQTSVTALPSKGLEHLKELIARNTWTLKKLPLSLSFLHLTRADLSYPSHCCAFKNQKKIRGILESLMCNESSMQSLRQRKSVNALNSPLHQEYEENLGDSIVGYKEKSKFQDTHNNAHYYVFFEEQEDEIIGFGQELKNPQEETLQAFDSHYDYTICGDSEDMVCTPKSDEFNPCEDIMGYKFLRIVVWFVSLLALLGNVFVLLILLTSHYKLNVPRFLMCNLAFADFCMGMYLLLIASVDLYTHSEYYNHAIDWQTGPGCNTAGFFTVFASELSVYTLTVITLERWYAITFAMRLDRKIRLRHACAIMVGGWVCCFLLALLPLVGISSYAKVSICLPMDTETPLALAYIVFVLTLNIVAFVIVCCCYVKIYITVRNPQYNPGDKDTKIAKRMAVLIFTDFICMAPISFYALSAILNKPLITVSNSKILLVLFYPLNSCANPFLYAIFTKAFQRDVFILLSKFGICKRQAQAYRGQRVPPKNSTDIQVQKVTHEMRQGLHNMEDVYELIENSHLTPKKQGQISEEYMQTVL
Sequence of Galactokinase (Homo sapiens) (P51570 whole entry, looked up): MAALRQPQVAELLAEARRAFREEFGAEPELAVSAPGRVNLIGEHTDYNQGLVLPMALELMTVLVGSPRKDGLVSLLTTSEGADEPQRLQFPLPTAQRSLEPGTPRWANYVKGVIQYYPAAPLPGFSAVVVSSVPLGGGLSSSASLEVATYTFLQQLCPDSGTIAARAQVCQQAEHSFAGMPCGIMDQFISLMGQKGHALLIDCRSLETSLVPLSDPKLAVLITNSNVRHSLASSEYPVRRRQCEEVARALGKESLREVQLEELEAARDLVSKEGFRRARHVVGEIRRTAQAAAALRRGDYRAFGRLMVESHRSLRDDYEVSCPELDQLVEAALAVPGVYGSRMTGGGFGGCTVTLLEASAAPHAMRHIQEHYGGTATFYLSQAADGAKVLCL
Sequence of D(1A) dopamine receptor (Homo sapiens) (P21728 whole entry, looked up): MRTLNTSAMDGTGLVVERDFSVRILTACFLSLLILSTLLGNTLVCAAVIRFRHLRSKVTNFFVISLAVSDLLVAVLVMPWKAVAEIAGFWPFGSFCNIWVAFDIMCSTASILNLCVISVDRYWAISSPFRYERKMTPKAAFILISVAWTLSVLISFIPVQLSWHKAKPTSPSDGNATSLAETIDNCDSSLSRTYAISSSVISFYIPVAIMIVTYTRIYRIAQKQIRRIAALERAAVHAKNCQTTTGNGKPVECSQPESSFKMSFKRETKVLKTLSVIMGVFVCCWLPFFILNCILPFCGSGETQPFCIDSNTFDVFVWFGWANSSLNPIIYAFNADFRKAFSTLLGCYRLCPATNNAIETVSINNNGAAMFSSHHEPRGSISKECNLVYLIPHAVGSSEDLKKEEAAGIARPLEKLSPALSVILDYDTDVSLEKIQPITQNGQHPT
Sequence of Peptidyl-prolyl cis-trans isomerase NIMA-interacting 1 (Homo sapiens) (Q13526 whole entry, looked up): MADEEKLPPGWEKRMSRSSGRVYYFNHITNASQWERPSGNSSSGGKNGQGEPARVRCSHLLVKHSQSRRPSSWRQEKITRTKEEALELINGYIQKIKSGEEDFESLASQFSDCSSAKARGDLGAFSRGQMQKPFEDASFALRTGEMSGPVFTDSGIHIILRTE
Sequence of Chromobox protein homolog 1 (Homo sapiens) (P83916 whole entry, looked up): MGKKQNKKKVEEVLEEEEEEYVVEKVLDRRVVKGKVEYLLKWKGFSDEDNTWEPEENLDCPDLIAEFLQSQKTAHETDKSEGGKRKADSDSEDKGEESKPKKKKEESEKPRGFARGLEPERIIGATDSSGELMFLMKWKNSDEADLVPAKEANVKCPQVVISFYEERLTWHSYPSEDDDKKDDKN
Sequence of ATP-dependent 6-phosphofructokinase (Trypanosoma brucei brucei) (O15648 whole entry, looked up): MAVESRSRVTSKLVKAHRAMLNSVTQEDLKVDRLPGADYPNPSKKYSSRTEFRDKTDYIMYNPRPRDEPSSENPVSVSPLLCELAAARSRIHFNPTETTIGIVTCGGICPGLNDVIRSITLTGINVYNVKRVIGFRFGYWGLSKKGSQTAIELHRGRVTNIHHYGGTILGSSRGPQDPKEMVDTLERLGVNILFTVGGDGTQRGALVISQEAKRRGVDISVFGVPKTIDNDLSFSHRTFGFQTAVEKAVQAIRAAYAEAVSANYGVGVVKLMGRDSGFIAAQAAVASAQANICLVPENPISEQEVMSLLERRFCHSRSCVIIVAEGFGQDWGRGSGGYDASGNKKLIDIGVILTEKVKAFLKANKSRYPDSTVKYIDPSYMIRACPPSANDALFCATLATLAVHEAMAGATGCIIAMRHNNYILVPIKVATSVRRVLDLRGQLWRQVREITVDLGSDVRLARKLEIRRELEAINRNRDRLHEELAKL

As to `COc1cc(NS(C)(=O)=O)ccc1Nc1c2ccccc2nc2ccccc12`, the Potency was 1.85 µM (active) in experiment [1]; 39.8 µM (active) and inactive in experiment [5]; 79.4 µM (active) in [6]; 1.12 µM (active) in experiment [11]; 14.6 µM (active) in experiment [12]. For the same molecule, the molecule was called inactive in [2], in experiment [3], in [4], in [7], in experiment [8] and in [9]. For the same molecule, the outcome in experiment [10], in [14], in experiment [15], in experiment [16] and in experiment [17] was inactive. For the same molecule, the activation in experiment [13] is -3.12% (inactive).
As to `C#C[C@]1(O)CC[C@H]2[C@@H]3CCc4cc(OC5CCCC5)ccc4[C@H]3CC[C@@]21C`, the molecule was called inactive in experiment [18].
Consider `Nc1cc(Cl)c(NC2=NCCN2)c(Cl)c1`, for which the Potency result in experiment [1], in experiment [5], in [6], in [11] and in experiment [12] was “inactive” throughout. In addition, the molecule was called inactive in [2], in experiment [3], in experiment [4], in [7], in experiment [8] and in experiment [9]. For the same molecule, the result in experiment [10], in [18], in experiment [19], in experiment [20], in [14] and in experiment [15] was inactive. Further, the result in experiment [16] and in experiment [17] was inactive. Further, the activation in experiment [13] is 1.12% (inactive). Moreover, in experiment [20], the viability change came to 1.6%.
For `CCCn1c(=O)[nH]c(=O)c2[nH]cnc21`, the Potency entry in [1], in experiment [5], in [6], in [11] and in experiment [12] was “inactive” each time. In addition, the molecule was called inactive in [2], in experiment [3], in [4], in experiment [7], in [8] and in experiment [9]. For the same molecule, the result in [10], in experiment [19], in [20], in [14], in [15] and in experiment [16] was inactive. Also, the outcome in experiment [17] was inactive. For the same molecule, the viability change in experiment [20] stood at 7.08%.

Values taken from PubChem BioAssay (NCATS).
